Calls of active or inactive are those of the source.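 Rule for the calls, unless noted: active = inhibition of the reporter signal at or above 50%; inactive = inhibition below 50%.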
Tests used:
[1] = inhibitors of TNFa-induced NFkB p65 translocation, primary screen, imaging, HUVEC, MLSMR starter and 10KST1 sets (AID 438;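 active = inhibition above 20% together with a positive visual image hit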;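 note: compound added about 3h40 before a 20 min TNFalpha stimulation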;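 for inhibition: signal is the nuclear over cytoplasmic p65 intensity ratio per well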); conditions: HUVEC TNFa-induced p65 nuclear translocation; cell count: measured here: nuclei count (cytotoxicity indicator), at 2.08 µM; inhibition: at 2 µM, stronger effect = higher value, 0% TNFa-plus-vehicle, 100% no-TNFa wells
[2] = inhibitors of mutant huntingtin aggregation, primary screen, imaging, exon1htt(103Q)mCFP cells, high-content imaging (AID 483;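 active = visual image review flags a hit and inhibition of aggregation exceeds 20%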;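 note: compound exposure lasted 3 days before fixation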;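 for nuclei count: percent of the per-plate median nuclei count of sample wells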); conditions: exon1htt(103Q)mCFP cell line, aggregate imaging, at 2 µM; inhibition of aggregation: stronger effect = higher value; nuclei count: measured here: cell count, toxicity
[3] = inhibitors of E-selectin induction by TNFa, primary screen, imaging, HUVEC, immunofluorescence, MLSMR starter and 10KST1 sets (AID 487;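 active = visually confirmed hit in the image check and inhibition above 20%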;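 for inhibition: signal is fraction of cell area covered by stained E-selectin grains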;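 for nuclei count: 100% = median nuclei count of all wells on the same plate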); conditions: HUVEC TNFalpha-induced E-selectin immunofluorescence imaging, at 2 µM; inhibition: stronger effect = higher value; nuclei count: measured here: cell number, toxicity
[4] = biological target: Voltage-gated potassium channel subunit beta-2 (Rattus norvegicus) (UniProt P62483); assay: KvBeta enzyme negative modulators, primary screen, biochemical, NADPH fluorescence (AID 622;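 active = fluorescence slope higher than the sample average by over 3 SD, cut at about -0.22 in these data, passing the limit was not always enough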;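 note: slope of raw intensity against log time taken from 70 to 1610 s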); conditions: recombinant KvBeta, 4-cyanobenzaldehyde reduction, at 10 µM, stronger effect = higher value
Voltage-gated potassium channel subunit beta-2 (Rattus norvegicus), sequence (P62483 whole entry, looked up): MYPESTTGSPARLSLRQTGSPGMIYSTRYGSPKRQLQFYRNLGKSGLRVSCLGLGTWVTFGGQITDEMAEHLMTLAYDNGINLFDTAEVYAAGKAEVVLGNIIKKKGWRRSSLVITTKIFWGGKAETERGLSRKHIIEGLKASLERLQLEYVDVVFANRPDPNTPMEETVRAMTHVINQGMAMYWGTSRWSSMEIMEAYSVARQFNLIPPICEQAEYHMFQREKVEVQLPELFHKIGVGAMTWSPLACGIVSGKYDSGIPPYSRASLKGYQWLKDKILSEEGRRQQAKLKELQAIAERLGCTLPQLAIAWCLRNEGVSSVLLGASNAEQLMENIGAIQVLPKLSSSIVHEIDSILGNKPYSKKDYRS

[5] = biological target: Voltage-gated potassium channel subunit beta-2 (Rattus norvegicus) (UniProt P62483); assay: KvBeta positive modulators, primary screen, biochemical, NADPH fluorescence (AID 623;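 active = NADPH fluorescence slope more negative than the mean of all samples by about 3 SD, 99.7% confidence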;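 note: fluorescence intensity change per second fitted from 20 to 320 s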); conditions: Recombinant KvBeta, NADPH fluorescence decrease slope, 10 min; at 10 µM; stronger effect = lower value
[6] = biological target: Muscarinic acetylcholine receptor M4 (Homo sapiens) (UniProt P08173); assay: compounds altering M4/GIRK thallium flux, either direction, primary screen, M4 allosteric agonist project, cell-based, HEK293 M4/GIRK, BTC-AM (AID 625;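 active = fluorescence slope after compound addition differing from the mean of all tested samples at 99.7% confidence, mostly higher but some lower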;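 note: thallium influx through GIRK channels coupled to M4 in HEK293 cells with BTC-AM dye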); conditions: at 10 µM, actives lie on both sides
Muscarinic acetylcholine receptor M4 (Homo sapiens), sequence (P08173 whole entry, looked up): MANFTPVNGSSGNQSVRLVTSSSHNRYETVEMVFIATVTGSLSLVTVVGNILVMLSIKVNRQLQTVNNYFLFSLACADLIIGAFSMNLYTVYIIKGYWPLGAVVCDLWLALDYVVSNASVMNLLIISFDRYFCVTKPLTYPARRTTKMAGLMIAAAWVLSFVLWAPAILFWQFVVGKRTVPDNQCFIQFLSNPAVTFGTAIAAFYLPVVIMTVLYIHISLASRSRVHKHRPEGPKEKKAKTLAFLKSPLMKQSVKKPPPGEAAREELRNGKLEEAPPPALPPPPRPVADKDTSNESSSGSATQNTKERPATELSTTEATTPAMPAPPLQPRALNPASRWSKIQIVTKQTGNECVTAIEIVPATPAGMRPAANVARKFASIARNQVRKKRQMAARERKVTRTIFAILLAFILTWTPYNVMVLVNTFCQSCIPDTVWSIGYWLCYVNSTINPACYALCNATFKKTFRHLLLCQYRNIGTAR

[7] = inhibitors of Sendai virus-induced IRF3 signaling, primary screen, TLR/RLR signaling modifier project, cell-based, Sendai virus stimulus, luciferase, 10K MLSCN set (AID 602276;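 active = inhibition at or above 50% at 10 µM; inactive = inhibition below 50%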;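 note: firefly luciferase from ISG56 promoter only with Renilla not read in this screen; 0% = Sendai virus plus DMSO and 100% = medium plus DMSO without virus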); conditions: HEK293 RL24 IRF3 luciferase reporter, at 10 µM, stronger effect = higher value
[8] = inhibitors of poly I:C-induced TLR3 signaling, primary screen, cell-based, poly I:C stimulus, luciferase, 10K MLSCN set (AID 602277); conditions: HEK293-TLR3 RL24 IRF3 luciferase reporter, at 10 µM, stronger effect = higher value
[9] = DUSP6 inhibitors restoring Erk phosphorylation by chemical complementation, primary imaging in DUSP6-transfected HeLa (AID 609;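 active = compounds giving at least 50% inhibition in the cell-based MKP-3 phosphatase rescue imaging test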;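 for inhibition: phospho-Erk level distribution per well compared with pooled transfected vehicle control wells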); conditions: HeLa MKP-3 transfected, phospho-Erk imaging KS statistic, at 10 µM, cells stimulated with TPA for 15 min
[10] = biological target: Dual specificity protein phosphatase 6 (Homo sapiens) (UniProt Q16828); assay: as above; conditions: HeLa MKP-3 transfected, phospho-Erk imaging KS statistic; at 10 µM; stronger effect = higher value; cells stimulated with TPA for 15 min
Dual specificity protein phosphatase 6 (Homo sapiens), sequence (Q16828 whole entry, looked up): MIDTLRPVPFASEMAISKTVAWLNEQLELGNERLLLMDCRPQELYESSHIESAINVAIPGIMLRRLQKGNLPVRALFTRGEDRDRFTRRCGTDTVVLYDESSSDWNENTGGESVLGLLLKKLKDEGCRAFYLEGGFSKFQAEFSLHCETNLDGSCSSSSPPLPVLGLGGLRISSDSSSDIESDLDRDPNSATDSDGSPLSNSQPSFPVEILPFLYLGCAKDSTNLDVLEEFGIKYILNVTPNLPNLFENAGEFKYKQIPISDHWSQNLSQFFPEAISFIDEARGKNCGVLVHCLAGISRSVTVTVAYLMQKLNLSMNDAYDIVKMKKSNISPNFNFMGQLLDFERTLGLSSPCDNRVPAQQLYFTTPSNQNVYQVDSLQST

[11] = biological target: Alpha-2C adrenergic receptor (Homo sapiens) (UniProt P18825); assay: modulators of alpha2C/GIRK thallium flux, primary screen, cell-based, HEK293 alpha2C/GIRK1/2 (AID 624;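 active = fluorescence slope after compound addition differing from the mean of all screened samples at 99.7% confidence, in either direction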;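 note: slope of fluorescence ratio to pre-addition baseline per second over 15 to 24 s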); conditions: thallium flux BTC fluorescence, at 10 µM, actives lie on both sides
Alpha-2C adrenergic receptor (Homo sapiens), sequence (P18825 whole entry, looked up): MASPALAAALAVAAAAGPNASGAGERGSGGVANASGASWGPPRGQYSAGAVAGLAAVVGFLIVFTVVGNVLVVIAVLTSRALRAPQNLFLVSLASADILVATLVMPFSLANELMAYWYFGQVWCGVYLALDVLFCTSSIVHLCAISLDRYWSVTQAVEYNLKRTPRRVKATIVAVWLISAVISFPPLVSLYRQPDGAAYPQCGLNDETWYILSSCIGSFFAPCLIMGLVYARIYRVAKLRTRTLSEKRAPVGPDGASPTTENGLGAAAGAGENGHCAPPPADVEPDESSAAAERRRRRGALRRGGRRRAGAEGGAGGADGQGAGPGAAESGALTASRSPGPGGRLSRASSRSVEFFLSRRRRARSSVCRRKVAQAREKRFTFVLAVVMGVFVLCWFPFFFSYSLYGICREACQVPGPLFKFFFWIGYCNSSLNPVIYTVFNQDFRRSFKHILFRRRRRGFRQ

[12] = inhibitors of larval lipid processing in zebrafish, primary screen, whole organism, PED6 fluorescence, gall bladder and intestine (AID 686;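 active = a full or partial loss of lipid-probe fluorescence in the fish gall bladder, intestine or both, judged by eye; inactive = no fluorescence loss, or compound toxic to the fish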;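 note: larvae 5 to 7 days old with five fish per well; signal comes from phospholipase A2 cleavage of quenched PED6 carried via bile; overnight exposure to compound and PED6 before scoring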); conditions: Zebrafish larvae PED6 lipid processing, fluorescence scoring; screened at 20 µM (by protocol)

SMILES | cell count [1] | inhibition [1] | inhibition of aggregation [2] | nuclei count [2] [%] | inhibition [3] | nuclei count [3] [%] | fluorescence slope [4] | NADPH fluorescence slope [5] | fluorescence slope [6] | inhibition [7] | inhibition [8] | z-score ([9]; measured here: cell density z-score) | z-score ([9]; measured here: nuclear c-Myc green intensity z-score) | z-score ([9]; measured here: nuclear pErk red intensity z-score, stronger effect = higher value) | inhibition [10] | slope [11] | outcome [12]
CCOC(=O)N1CCC(NC(=O)c2ccc(OC)c(CN3CC(=O)N4CCCC4C3=O)c2)CC1 (configuration not stated) | 532 | -18.9% (inactive) | 2.9% (inactive) | 98 | -71.7% (inactive) | 94.9 | -0.447 (inactive) | -4.9e-05 (inactive) | 0.00582 (inactive) | 13.2% (inactive) | 24.9% (inactive) |  |  |  |  |  | 
O=C(CN1C(=O)COc2ccccc21)NCCCN1CCN(Cc2ccccc2)CC1 | 470 | -2.6% (inactive) | 0.5% (inactive) | 91.9 | -131% (inactive) | 232 | -0.581 (inactive) | -8.3e-06 (inactive) | 0.00512 (inactive) | -9.51% (inactive) | -8.02% (inactive) |  |  |  |  |  | 
COc1ccc2cc([C@H](C)C(=O)O)ccc2c1 | 649 | -0.4% (inactive) |  |  | -51.6% (inactive) | 120 | -0.491 (inactive) | -6.7e-05 (inactive) |  | 13.2% (inactive) | 30.5% (inactive) | -0.246 | 0.258 | 0.308 | 5.42% (inactive) | 0.00486 (inactive) | 
COc1cccc(-c2cc3nc4c(c(N5CCC6(CC5)OCCO6)n3n2)CCCC4)c1 | 479 | 10.2% (inactive) | 18.9% (inactive) | 98.9 |  | 149 | -0.401 (inactive) | 2.4e-05 (inactive) | 0.00624 (inactive) | -10.9% (inactive) | -32.3% (inactive) |  |  |  |  |  | 
CC(C)C12CN3CC(C(C)C)(CN(C1)C3c1ccc3c(c1)OCO3)C2=O (configuration not stated) | 412 | 10.8% (inactive) | -9.1% (inactive) | 98.4 |  |  | -0.304 (inactive) | -1e-05 (inactive) |  | 11.3% (inactive) | 20.8% (inactive) |  |  |  |  | 0.00697 (inactive) | inactive
CCOC(=O)c1ccc(NC(=O)CCc2nc(-c3ccc(C)cc3)no2)cc1 | 368 | 0.7% (inactive) | 21.5% (inactive) | 103 | -32.9% (inactive) | 116 | -0.556 (inactive) | -2.2e-05 (inactive) | 0.0041 (inactive) | 11.4% (inactive) | -5.93% (inactive) |  |  |  |  |  | 
COc1ccc(OC)c(NC(=O)C2CCN(c3cc(-c4ccccc4)nc4ncnn34)CC2)c1 | 449 | 2.1% (inactive) | 17% (inactive) | 95 |  | 150 | -0.528 (inactive) | 1.4e-05 (inactive) | 0.00653 (inactive) | 15% (inactive) | 15.1% (inactive) |  |  |  |  |  | 
O=C1CC(=O)N(Cc2cccs2)C(=O)N1 | 336 | 4.7% (inactive) | 12.5% (inactive) | 98.3 |  | 116 | -0.632 (inactive) | 5.3e-05 (inactive) | 0.00466 (inactive) | 1.08% (inactive) | 6.01% (inactive) |  |  |  |  |  | 
CC1C(c2ccccc2)N(C)CCC12NC(=O)NC2=O (configuration not stated) | 315 | -0.8% (inactive) | -12.3% (inactive) | 108 | -43% (inactive) | 135 | -0.397 (inactive) | 6.4e-05 (inactive) | 0.00604 (inactive) | -0.144% (inactive) | 3.49% (inactive) |  |  |  |  |  | 
N=c1c(C(=O)NCc2ccc(F)cc2)cc2c(=O)n3ccccc3nc2n1CCCN1CCOCC1 | 537 | 4.4% (inactive) | -26.3% (inactive) | 102 | -45.8% (inactive) | 122 | -0.374 (inactive) | -1e-05 (inactive) |  |  | 69.7% (active) |  |  |  |  | 0.00357 (inactive) | 

Reference: PubChem BioAssay
